The panel holds about 79,000 compounds, 15% with a hit somewhere; the sample as a whole holds those more often. Active and inactive are the calls of the source. Rule as the data show it: active = growth inhibition above about 70%; inactive = the rest.
Tests used:
[1] = NCI Yeast Anticancer Drug Screen. Data for the rad50 strain (AID 155);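 also: 0% = growth of vehicle-only cultures of the same strain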; details: S. cerevisiae rad50 strain growth inhibition, stronger effect = higher value
Procedure, shortened: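 A DNA repair-deficient yeast mutant serves as the test organism; compound-induced growth inhibition is calculated against vehicle-treated cells.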

[2] = NCI Yeast Anticancer Drug Screen. Data for the mec2-1 strain (AID 157); details: S. cerevisiae mec2-1 strain, stronger effect = higher value
Procedure, shortened: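 Cells of the genetically defined mec2-1 yeast strain are incubated with test compound. Inhibition of growth is calculated against vehicle-treated controls.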

[3] = NCI Yeast Anticancer Drug Screen. Data for the sgs1 mgt1 strain (AID 161);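 also: 0% = growth of cultures given vehicle only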; details: S. cerevisiae sgs1 mgt1 strain, stronger effect = higher value
Procedure, shortened: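 Test agents were incubated with a DNA-repair-mutant yeast strain. Growth was then read and compared against vehicle-treated controls.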

[4] = NCI Yeast Anticancer Drug Screen. Data for the cln2 rad14 strain (AID 165);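 also: 0% = growth equal to vehicle treated cultures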; details: S. cerevisiae cln2 rad14 strain, stronger effect = higher value
Procedure, shortened: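 The screen exposed genetically defined yeast (cln2 rad14) to test compounds and scored growth inhibition relative to vehicle-treated controls.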

[5] = NCI Yeast Anticancer Drug Screen. Data for the bub3 strain (AID 167); details: S. cerevisiae bub3 mutant strain, stronger effect = higher value
Procedure, shortened: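 Inhibition values come from growth of compound-treated mutant yeast normalised to vehicle-treated controls.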

[6] = NCI Yeast Anticancer Drug Screen. Data for the mlh1 rad18 strain (AID 175); details: S. cerevisiae mlh1 rad18 strain growth inhibition, stronger effect = higher value
Procedure, shortened: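 Compound-treated yeast growth, normalised to vehicle controls. Strain bears defined DNA repair mutations.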

[7] = at 5.0 µM (retest, dose inferred, filed as 0.5)
[8] = at 50.0 µM (retest, dose inferred, filed as 5.0)

Measured: growth inhibition

CCOC(=O)C(=Cc1cccnc1C)C(=O)OCC
active: [1]; at 50.0 µM 70.9% | [5]; at 50.0 µM 73.2%
inactive: [1]; [7] 16% | [1]; [8] 1% | [2]; [7] -3% | [2]; [8] 4% | [2]; at 50.0 µM 51.7% | [3]; [7] 42% | [3]; [8] 4% | [3]; at 50.0 µM 60.7% | [4]; [7] 16% | [4]; [8] 27% | [4]; at 50.0 µM 45.9% | [5]; [7] -31% | [5]; [8] -14% | [6]; [7] -8% | [6]; [8] 1% | [6]; at 50.0 µM 57.7%

O=[N+]([O-])C(=C(Nc1ccccc1)Nc1ccccc1)C(Cl)=C(Cl)Cl
active: [1]; [7] 97% | [1]; [8] 100% | [1]; at 50.0 µM 89.2% | [2]; [7] 98% | [2]; [8] 100% | [2]; at 50.0 µM 93% | [3]; [7] 92% | [3]; [8] 99% | [3]; at 50.0 µM 89.2% | [4]; [7] 91% | [4]; [8] 100% | [4]; at 50.0 µM 90.7% | [5]; [7] 94% | [5]; [8] 100% | [5]; at 50.0 µM 91.5% | [6]; [7] 99% | [6]; [8] 100% | [6]; at 50.0 µM 85.7%

NNc1cc(C(F)(F)F)nc2ccccc12
inactive: [1]; [7] -133% | [1]; [8] -80% | [1]; at 50.0 µM 35.5% | [2]; [7] -48% | [2]; [8] -46% | [2]; at 50.0 µM 3.1% | [3]; [7] -53% | [3]; [8] -48% | [3]; at 50.0 µM -21.1% | [4]; [7] -56% | [4]; [8] -88% | [4]; at 50.0 µM 34.1% | [5]; [7] -65% | [5]; [8] -75% | [5]; at 50.0 µM 1.45% | [6]; [7] -108% | [6]; [8] -95% | [6]; at 50.0 µM 64.8%

Cn1ncc2c(Nc3ccccc3)nc(Nc3ccccc3)nc21
active: [5]; at 50.0 µM 72.5% | [6]; at 50.0 µM 80.4%
inactive: [1]; [7] -1% | [1]; [8] 7% | [1]; at 50.0 µM 54.1% | [2]; [7] -5% | [2]; [8] -33% | [2]; at 50.0 µM 54.1% | [3]; [7] -1% | [3]; [8] 8% | [3]; at 50.0 µM 56.5% | [4]; [7] 5% | [4]; [8] 0% | [4]; at 50.0 µM 44.5% | [5]; [7] -1% | [5]; [8] -17% | [6]; [7] 5% | [6]; [8] 15%

COc1ccc(CCCCC(=O)O)cc1O
inactive: [1]; [7] -155% | [1]; [8] -161% | [1]; at 50.0 µM 40.9% | [2]; [7] -52% | [2]; [8] -54% | [2]; at 50.0 µM 14.1% | [3]; [7] -56% | [3]; [8] -65% | [3]; at 50.0 µM 29.9% | [4]; [7] -57% | [4]; [8] -55% | [4]; at 50.0 µM 61.9% | [5]; [7] -69% | [5]; [8] -80% | [5]; at 50.0 µM 2.5% | [6]; [7] -117% | [6]; [8] -117% | [6]; at 50.0 µM 28.4%

c1ccc2c(c1)N=c1ccccc1=P21c2ccccc2Nc2ccccc21
active: [1]; [7] 89% | [1]; [8] 99% | [1]; at 50.0 µM 87.3% | [2]; [7] 93% | [2]; [8] 99% | [2]; at 50.0 µM 90.9% | [3]; [7] 84% | [3]; [8] 99% | [3]; at 50.0 µM 87.8% | [4]; [7] 85% | [4]; [8] 99% | [4]; at 50.0 µM 89.5% | [5]; [7] 97% | [5]; [8] 99% | [5]; at 50.0 µM 89.8% | [6]; [7] 92% | [6]; [8] 99% | [6]; at 50.0 µM 83.2%

O=Cc1cc2ccccc2cc1C=O
active: [1]; [7] 88% | [1]; [8] 96% | [1]; at 50.0 µM 86% | [2]; [7] 94% | [2]; [8] 97% | [2]; at 50.0 µM 87.3% | [3]; [7] 84% | [3]; [8] 96% | [3]; at 50.0 µM 87.2% | [4]; [7] 87% | [4]; [8] 95% | [4]; at 50.0 µM 88.8% | [5]; [7] 94% | [5]; [8] 96% | [5]; at 50.0 µM 86.5% | [6]; [7] 93% | [6]; [8] 95% | [6]; at 50.0 µM 86.2%

COc1ccccc1/C=C1\C=Cc2ccccc21
inactive: [1]; [7] -3% | [1]; [8] 6% | [1]; at 50.0 µM 31.9% | [2]; [7] 0% | [2]; [8] -1% | [2]; at 50.0 µM 49.5% | [3]; [7] -4% | [3]; [8] 8% | [3]; at 50.0 µM 44.2% | [4]; [7] -1% | [4]; [8] -14% | [4]; at 50.0 µM 26.2% | [5]; [7] 3% | [5]; [8] -1% | [6]; [7] -3% | [6]; [8] 7%
active: [5]; at 50.0 µM 78% | [6]; at 50.0 µM 70.4%

Cc1ccc(NC(=O)CSC(N)=O)cc1C
inactive: [1]; [7] 4% | [1]; [8] 22% | [2]; [7] 1% | [2]; [8] 40% | [3]; [7] 1% | [3]; [8] 30% | [4]; [7] 1% | [4]; [8] 9% | [4]; at 50.0 µM 58.5% | [5]; [7] 5% | [5]; [8] 69% | [6]; [7] 8% | [6]; [8] 20%
active: [1]; at 50.0 µM 81.5% | [2]; at 50.0 µM 70.1% | [3]; at 50.0 µM 87.3% | [5]; at 50.0 µM 86.2% | [6]; at 50.0 µM 72%

C1CCC(CCNCCC2CCCCC2)CC1
active: [1]; [8] 99% | [1]; at 50.0 µM 99% | [2]; [8] 99% | [2]; at 50.0 µM 97.5% | [3]; [8] 99% | [3]; at 50.0 µM 99% | [4]; [8] 99% | [4]; at 50.0 µM 98.7% | [5]; [8] 99% | [5]; at 50.0 µM 98.5% | [6]; [8] 99% | [6]; at 50.0 µM 98.7%
inactive: [1]; [7] -1% | [2]; [7] -15% | [3]; [7] 25% | [4]; [7] -15% | [5]; [7] -8% | [6]; [7] 8%
